C diff HTS: C. difficile growth inhibition. Clostridium difficile clinical isolate growth, OD600, 24 h; stronger effect = lower value. growth activity, negative = inhibition, % at 16 µg/mL (by protocol). 0.25% of 86,000 active. AID 1259249;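 active = mean growth activity at or below -80% and every replicate also at or below -80%; inconclusive = mean at or below -80% but some replicate above -80%; inactive = mean growth activity above -80%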;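 also: 0% = DMSO wells and -100% = levofloxacin 16 µg/mL wells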
T cruzi growth-1: inhibitors of T. cruzi proliferation; T. cruzi beta-gal in NIH3T3, GalScreen luminescence, 90 h; inhibition, % at 8.34 µM; 5.9% of 77,000 active; AID 624255;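 active = mean inhibition above about 93%, with at least 55% of replicates each passing it, limit read from the data, passing the limit was not always enough; inconclusive = only one of those two conditions holds; inactive = neither condition holds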
Pf Dd2 growth: P. falciparum Dd2 growth inhibition; SYBR Green, 72 h; stronger effect = lower value; activity change, % at 10 µM; 2.3% of 94,000 active; in the data active = activity change below about -80%; inconclusive = no clear call, values can overlap the other calls
T cruzi growth-2: blocks T. cruzi growth in NIH3T3 host cells; inhibition, % at 8.35 µM; 72% of 5,600 active; T. cruzi beta-gal in NIH3T3, GalScreen luminescence, 90 h; AID 651739; shares compounds with T cruzi growth-1;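 active = mean replicate inhibition above about 95% and at least 55% of replicates individually reaching it, limit read from the data; inconclusive = only one of the two criteria is met; inactive = neither criterion is met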
T cruzi growth-3: inhibitors of T. cruzi proliferation; inhibition, % at 2.09 µM; 21% of 5,600 active; shares compounds with T cruzi growth-1; T. cruzi beta-gal in NIH3T3, GalScreen luminescence, 90 h;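 active = mean inhibition above about 95%, with at least 55% of replicates also reaching it, limit read from the data; inconclusive = meets just one of the two conditions; inactive = meets neither condition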;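 also: plate controls were neutral control median for no effect and positive control median for full effect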
3T3 cytotox: NIH/3T3 (mouse) viability loss; shares compounds with T cruzi growth-1; NIH/3T3 viability, CellTiter-Glo ATP luminescence, 90 h; cytotoxicity (signal decrease), % at 8.35 µM; 14% of 5,600 active;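 active = mean signal decrease across replicates above about 35% based on untreated-well scatter, with enough replicates individually passing, limit read from the data; inconclusive = no rule stated though some were filed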;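 also: 0% = median of neutral control wells and 100% = median of positive control wells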
3T3 cytotox 2: NIH/3T3 (mouse) viability loss. shares compounds with T cruzi growth-1. NIH/3T3 viability, CellTiter-Glo ATP luminescence, 90 h. inhibition, % at 24.9 µM. 56% of 5,600 active. AID 651744;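 active = mean loss of cell viability signal at or above a set limit, and enough replicates individually reaching it; inconclusive = meets only the mean limit or only the replicate share; inactive = meets neither condition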;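 also: 0% = median of neutral control wells and 100% = median of positive control wells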
* = called active by the depositor; u = inconclusive; x = no result shown; ! = not confirmed by another sample. In the library only some 6.7% were active in any assay of this set; here they are far more common.

SMILES	C diff HTS	T cruzi growth-1	Pf Dd2 growth	T cruzi growth-2	T cruzi growth-3	3T3 cytotox	3T3 cytotox 2
C[C@@H]1CCCCO[C@@H](CN(C)S(=O)(=O)c2ccc(Cl)cc2)[C@@H](C)CN([C@H](C)CO)C(=O)c2cc(NC(=O)Nc3ccc(F)cc3)ccc2O1	17	68	-80	x	x	x	x
COc1ccccc1CNC(=O)C[C@@H]1CC[C@H]2[C@@H](COC[C@H](O)CN2Cc2cccc(-c3ccncc3)c2)O1	2	92	x	x	x	x	x
COCC(=O)N(C)C[C@@H]1Oc2ncc(-c3ccc(C#N)cc3)cc2C(=O)N([C@H](C)CO)C[C@H]1C	-6	x	20	x	x	x	x
COc1cccc(S(=O)(=O)Nc2ccc3c(c2)C(=O)N(C)[C@@H]2CC[C@H](CC(=O)O)O[C@H]2CO3)c1	-4	-38	19	x	x	x	x
Cc1ccc(S(=O)(=O)N(C)C[C@H]2OCCCC[C@@H](C)Oc3ccc(NC(=O)NC4CCCCC4)cc3C(=O)N([C@@H](C)CO)C[C@@H]2C)cc1	-5	83	u	x	x	x	x
O=C(C1CCCC1)N1CCCCN2[C@H](CO)[C@H](c3ccc(C#CC4(O)CCCC4)cc3)[C@H]2C1	-9	104*	-5	109*	89	13	30*
CC(C)NC(=O)Nc1ccc2c(c1)C(=O)N([C@H](C)CO)C[C@H](C)[C@@H](CN(C)C(=O)NC(C)C)OCCCC[C@H](C)O2	0	1	5	x	x	x	x
C[C@H](CO)N1C[C@H](C)[C@@H](CN(C)C(=O)c2cnccn2)Oc2ncc(C#CCN(C)C)cc2C1=O	2	8	69	x	x	x	x
C[C@@H]1CN([C@H](C)CO)C(=O)c2cccc(NS(=O)(=O)c3ccc(F)cc3)c2O[C@H]1CN(C)C(=O)Nc1ccc2c(c1)OCO2	-2	61	-23	x	x	x	x
O=C(C1CC1)N1[C@@H](CO)[C@@H](c2ccccc2)C12CN(Cc1cncnc1)C2	-1	x	-26	x	x	x	x
C[C@H](CO)N1C[C@H](C)[C@H](CN(C)Cc2ccc3c(c2)OCO3)Oc2ccc(NC(=O)Nc3ccc(C(F)(F)F)cc3)cc2CC1=O	25	97*	-8	109*	104*	19	84*
CC(=O)N1CC2(C1)[C@@H](c1ccccc1)[C@@H](CO)N2C(=O)c1ccncc1	1	x	56	x	x	x	x
C[C@H]1CCCCO[C@H](CN(C)C(=O)CCCN(C)C)[C@@H](C)CN([C@@H](C)CO)C(=O)c2cc(NC(=O)Nc3ccc(C(F)(F)F)cc3)ccc2O1	x	35	-38	x	x	x	x
CC(C)C#Cc1ccc2c(c1)O[C@@H](CN(C)C(=O)Nc1ccccc1)[C@H](C)CN([C@@H](C)CO)S2(=O)=O	-7	x	-22	x	x	x	x
C/C=C/c1cnc2c(c1)C(=O)N([C@H](C)CO)C[C@H](C)[C@@H](CN(C)Cc1ccc(F)cc1)O2	0	46	-37	x	x	x	x
CN(C)C(=O)c1ccc(-c2ccc([C@@H]3[C@@H](CO)N4C(=O)CN(C(=O)C5CC5)C[C@H]34)cc2)cc1	3	x	-1	x	x	x	x
CCS(=O)(=O)N1CC(=O)N2[C@H](CO)[C@H](c3ccc(-c4ccc(C)cc4)cc3)[C@@H]2C1	-12	x	-12	x	x	x	x
C[C@@H]1CCCCO[C@H](CN(C)C(=O)Nc2ccc(F)cc2)[C@H](C)CN([C@H](C)CO)C(=O)c2cc(NC(=O)Cc3ccccc3)ccc2O1	8	105*	-85*	111*	53	-12	-7
C[C@@H]1CN([C@H](C)CO)C(=O)c2cc(-c3ccccc3)cnc2O[C@H]1CN(C)Cc1cccnc1	0	-17	22	x	x	x	x
O=C(C[C@@H]1CC[C@@H](NC(=O)c2ccc3c(c2)OCO3)[C@@H](CO)O1)NCc1ccc(F)cc1	5	-1	-19	x	x	x	x
COCC#Cc1ccc2c(c1)O[C@H](CN(C)Cc1ccccc1)[C@@H](C)CN([C@@H](C)CO)S2(=O)=O	4	u	-40	102*	72	21	104*
CN1CCCCN2[C@@H](CO)[C@@H](c3ccc(C#Cc4ccccc4F)cc3)[C@@H]2C1	10	93	-47	x	x	x	x
O=C(Nc1ccc(F)cc1)Nc1ccc2c(c1)[C@@H]1C[C@@H](CC(=O)N3CCCCC3)O[C@H](CO)[C@@H]1O2	2	73	-10	x	x	x	x
CC(C)CC#Cc1ccc2c(c1)O[C@@H](CN(C)Cc1ccccc1F)[C@H](C)CN([C@H](C)CO)S2(=O)=O	x	u	-58	92	105*	101*	104*
O=C(Cc1ccccc1)N1CC[C@@H]2[C@H]1c1cc(C#Cc3ccccc3)ccc1N[C@@H]2CO	-1	105*	-40	89	61	-1	106*
SMILES	C diff HTS	T cruzi growth-1	Pf Dd2 growth	T cruzi growth-2	T cruzi growth-3	3T3 cytotox	3T3 cytotox 2
C[C@@H]1CCCCO[C@@H](CN(C)S(=O)(=O)c2ccc(Cl)cc2)[C@@H](C)CN([C@H](C)CO)C(=O)c2cc(NC(=O)CCC(F)(F)F)ccc2O1	4	29	-78	x	x	x	x
CC(C)CC#Cc1ccc([C@H]2[C@H]3CN(S(=O)(=O)c4ccc(F)cc4)CCCCN3[C@H]2CO)cc1	8	116*	11	111*	95	21	12
CN(C)CC(=O)N1[C@H](C#N)[C@@H](c2ccc(C#CC3CCCCC3)cc2)[C@H]1CO	0	109*	-21	107*	73	1	102*
C[C@H](CO)N1C[C@H](C)[C@@H](CN(C)C(=O)C2CCCCC2)OCCCC[C@H](C)Oc2ccc(NS(C)(=O)=O)cc2C1=O	2	52	5	x	x	x	x
C[C@@H]1CN([C@H](C)CO)C(=O)Cc2cc(NC(=O)Nc3ccc(F)cc3)ccc2O[C@H]1CN(C)S(=O)(=O)c1cccs1	-3	7	0	x	x	x	x
C[C@@H]1CCCCO[C@H](CN(C)C(=O)C2CCCCC2)[C@H](C)CN([C@@H](C)CO)C(=O)c2cc(NC(=O)Nc3cccc4ccccc34)ccc2O1	-6	u	-48	105*	80	11	22
CC(C)NC(=O)Nc1ccc2c(c1)C(=O)N([C@H](C)CO)C[C@H](C)[C@@H](CN(C)S(=O)(=O)c1cccs1)OCCCC[C@@H](C)O2	-10	x	x	x	x	x	x
C[C@@H]1CN([C@@H](C)CO)S(=O)(=O)c2ccc(C#C[C@@H](C)O)cc2O[C@H]1CN(C)Cc1ccncc1	2	102*	-47	101*	66	29	27*
COc1ccc(CN(C)C[C@H]2OCCCC[C@H](C)Oc3ccc(NC(=O)C4CCCCC4)cc3C(=O)N([C@H](C)CO)C[C@@H]2C)cc1	3	74	-41	x	x	x	x
O=C(NCCc1ccccc1)[C@@H]1[C@@H](CO)[C@@H]2Cn3c(cccc3=O)[C@H]1N2C(=O)C1CC1	-2	21	x	x	x	x	x
CCNC(=O)C[C@@H]1CC[C@H]2[C@@H](COC[C@@H](O)CN2C(=O)Nc2ccc(Cl)c(Cl)c2)O1	x	11	4	x	x	x	x
CCC(=O)N(C)C[C@@H]1Oc2cc(C#CC3CCCCC3)ccc2S(=O)(=O)N([C@@H](C)CO)C[C@@H]1C	-3	u	-74	100*	86	24	106*

High-throughput results as filed in PubChem BioAssay.
